From ChEMBL document CHEMBL3988442, “University of Dundee, Small-Polar-MMV Screening Library” (2021)
For some of these results: Results with a measured potency or affinity are listed apart.

How the values were obtained:
Design in all cases: scale not given: direction of the effect not stated beside the values
[1] = target: Protein translocase subunit SecA (Escherichia coli (strain K12)) (UniProt P10408); test: Assay to Identify E. coli SecA ATPase Inhibitors; type: functional; conditions: 30 µM
Protein translocase subunit SecA (Escherichia coli (strain K12)), sequence (P10408 whole entry): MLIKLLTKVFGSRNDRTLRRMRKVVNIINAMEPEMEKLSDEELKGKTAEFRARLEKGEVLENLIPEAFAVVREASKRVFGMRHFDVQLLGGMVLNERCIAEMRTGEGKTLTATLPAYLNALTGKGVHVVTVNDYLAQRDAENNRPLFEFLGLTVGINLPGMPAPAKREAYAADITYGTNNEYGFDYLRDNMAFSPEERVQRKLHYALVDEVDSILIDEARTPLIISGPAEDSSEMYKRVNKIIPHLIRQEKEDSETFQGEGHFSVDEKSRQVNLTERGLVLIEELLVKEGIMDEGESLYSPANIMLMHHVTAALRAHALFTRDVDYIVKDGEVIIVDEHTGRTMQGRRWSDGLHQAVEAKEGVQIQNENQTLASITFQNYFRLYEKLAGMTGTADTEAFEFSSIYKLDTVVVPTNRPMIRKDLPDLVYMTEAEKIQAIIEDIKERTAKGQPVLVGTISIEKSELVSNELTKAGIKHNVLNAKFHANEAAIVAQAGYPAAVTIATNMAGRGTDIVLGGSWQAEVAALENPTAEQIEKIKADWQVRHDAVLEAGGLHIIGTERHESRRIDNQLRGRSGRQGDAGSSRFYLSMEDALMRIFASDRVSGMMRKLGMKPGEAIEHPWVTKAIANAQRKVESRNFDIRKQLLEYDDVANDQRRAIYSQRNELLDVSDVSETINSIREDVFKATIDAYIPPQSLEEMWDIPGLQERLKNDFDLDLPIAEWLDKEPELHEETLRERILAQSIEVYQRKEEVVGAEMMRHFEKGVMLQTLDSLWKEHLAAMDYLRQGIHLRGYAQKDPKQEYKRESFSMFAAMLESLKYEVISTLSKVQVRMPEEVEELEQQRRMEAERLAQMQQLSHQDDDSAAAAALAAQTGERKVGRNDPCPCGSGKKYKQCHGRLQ

[2] = target: T1, Ubiquitin-activating enzyme e1, putative (Leishmania donovani (strain BPK282A1)) (UniProt E9BSI1); test: Leishmania donovani Ubiquitin Activating Enzyme (LdE1); type: functional; conditions: 30 µM
T1 sequence (whole entry): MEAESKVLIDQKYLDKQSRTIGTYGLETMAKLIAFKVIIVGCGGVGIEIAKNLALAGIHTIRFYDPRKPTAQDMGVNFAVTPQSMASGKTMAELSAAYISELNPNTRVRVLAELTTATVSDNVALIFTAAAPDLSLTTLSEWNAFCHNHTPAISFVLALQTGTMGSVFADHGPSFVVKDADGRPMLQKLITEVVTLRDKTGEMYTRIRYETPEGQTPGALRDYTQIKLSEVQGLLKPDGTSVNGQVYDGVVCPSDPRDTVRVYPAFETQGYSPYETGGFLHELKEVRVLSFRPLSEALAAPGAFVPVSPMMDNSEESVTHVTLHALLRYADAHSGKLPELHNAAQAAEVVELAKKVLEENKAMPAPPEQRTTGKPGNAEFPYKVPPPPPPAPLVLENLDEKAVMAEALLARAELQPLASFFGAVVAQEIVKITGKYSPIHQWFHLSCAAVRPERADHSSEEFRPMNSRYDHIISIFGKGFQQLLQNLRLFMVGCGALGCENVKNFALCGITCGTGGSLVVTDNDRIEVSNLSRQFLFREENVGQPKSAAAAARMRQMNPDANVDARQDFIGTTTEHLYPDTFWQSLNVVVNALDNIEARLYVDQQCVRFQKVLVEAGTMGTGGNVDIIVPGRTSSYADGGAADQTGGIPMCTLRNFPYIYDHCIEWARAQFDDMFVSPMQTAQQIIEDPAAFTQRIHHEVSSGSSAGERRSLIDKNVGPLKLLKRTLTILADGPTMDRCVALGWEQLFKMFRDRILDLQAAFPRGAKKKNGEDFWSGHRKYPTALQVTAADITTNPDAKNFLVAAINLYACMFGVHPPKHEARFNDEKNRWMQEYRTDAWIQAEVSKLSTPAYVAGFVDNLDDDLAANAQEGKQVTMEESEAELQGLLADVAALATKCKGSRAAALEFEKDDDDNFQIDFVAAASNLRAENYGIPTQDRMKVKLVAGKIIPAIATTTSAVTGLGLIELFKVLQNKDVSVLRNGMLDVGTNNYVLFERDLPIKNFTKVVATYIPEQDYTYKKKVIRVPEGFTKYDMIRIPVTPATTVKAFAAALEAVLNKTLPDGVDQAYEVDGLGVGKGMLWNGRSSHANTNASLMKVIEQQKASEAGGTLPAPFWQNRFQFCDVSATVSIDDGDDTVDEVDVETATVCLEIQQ

[3] = target: AMP-activated protein kinase, AMPK (Homo sapiens) (UniProt P54646+O43741+P54619+Q9UGJ0+Q9Y478+Q13131+Q9UGI9); test: AMP-dependent Kinase enzyme assay. An in vitro enzyme assay that detects ADP turnover that is directly proportional to AMPK activity. This uses naive AMPK that is activated during the assay with MK-8722; type: functional; conditions: 30 µM
[4] = target: Sialic acid-binding Ig-like lectin 9 (Homo sapiens) (UniProt Q9Y336); test: Hs-Siglec9 ALPHAscreen SOP 20170721; conditions: 10 µM
Sialic acid-binding Ig-like lectin 9 (Homo sapiens), sequence (Q9Y336 whole entry): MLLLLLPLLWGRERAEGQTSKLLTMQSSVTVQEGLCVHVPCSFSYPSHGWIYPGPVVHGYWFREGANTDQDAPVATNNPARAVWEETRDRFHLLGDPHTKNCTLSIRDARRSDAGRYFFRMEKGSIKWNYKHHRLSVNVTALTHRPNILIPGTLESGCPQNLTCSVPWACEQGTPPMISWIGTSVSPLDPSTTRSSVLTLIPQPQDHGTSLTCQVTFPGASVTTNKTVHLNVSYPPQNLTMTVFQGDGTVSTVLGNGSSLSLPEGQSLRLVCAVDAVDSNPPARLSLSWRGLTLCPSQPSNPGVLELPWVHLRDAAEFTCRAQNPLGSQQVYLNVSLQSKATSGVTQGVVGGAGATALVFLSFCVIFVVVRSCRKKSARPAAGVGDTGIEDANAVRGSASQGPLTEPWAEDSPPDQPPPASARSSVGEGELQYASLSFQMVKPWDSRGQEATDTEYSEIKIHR

Trypanosoma cruzi = test: Trypanosoma cruzi phosphomannomutase and mannose-1-phosphate guanylyltransferase assay; type: functional; conditions: 10 µM
[5] = target: T2, Arginase-2, mitochondrial (Homo sapiens) (UniProt P78540); test: in vitro enzyme assay to detect the production of urea directly proportional to the activity of Arginase II; type: functional; conditions: 33.3 µM; further: in the data most compounds retested in dose-response had high values
T2 sequence (whole entry): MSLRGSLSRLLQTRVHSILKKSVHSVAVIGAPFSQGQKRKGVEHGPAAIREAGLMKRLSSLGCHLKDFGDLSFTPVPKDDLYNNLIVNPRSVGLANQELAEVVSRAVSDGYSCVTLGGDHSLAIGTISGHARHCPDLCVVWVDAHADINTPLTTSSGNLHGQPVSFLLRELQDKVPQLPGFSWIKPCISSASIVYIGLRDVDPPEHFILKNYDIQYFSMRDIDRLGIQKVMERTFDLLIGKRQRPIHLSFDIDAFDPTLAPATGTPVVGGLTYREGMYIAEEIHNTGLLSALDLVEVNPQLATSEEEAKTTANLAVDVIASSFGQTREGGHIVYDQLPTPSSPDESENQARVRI

[6] = target: T3, Proteasome subunit beta (Trypanosoma cruzi) (UniProt O96673); test: Trypanosoma cruzi proteasome chymotrypsin-like activity (TcProtChymo) assay.; further: in the data most compounds retested in dose-response had high values; type: functional; conditions: 9.37 µM
T3 sequence (whole entry): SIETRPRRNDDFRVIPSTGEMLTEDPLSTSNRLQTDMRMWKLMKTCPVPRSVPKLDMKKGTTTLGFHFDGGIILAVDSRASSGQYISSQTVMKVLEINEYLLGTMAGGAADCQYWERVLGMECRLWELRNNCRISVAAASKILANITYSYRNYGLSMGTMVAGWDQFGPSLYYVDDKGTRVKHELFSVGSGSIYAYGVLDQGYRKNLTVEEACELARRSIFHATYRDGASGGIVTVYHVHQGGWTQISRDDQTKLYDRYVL

Homo sapiens = species: Homo sapiens; test: To identify inhibition of the IFN signalling (Jak-Stat) pathway via expression of an eGFP reporter gene under the control of an IFN-stimulated response element (ISRE) containing MxA promoter.; type: functional; conditions: 30 µM
[7] = target: T4, Tyrosyl-tRNA synthetase, putative (Trypanosoma cruzi (strain CL Brener)) (UniProt Q4DSP6); test: Trypanosoma cruzi tyrosyl tRNA synthetase (TcYRS) _High Tyrosine SOP; type: functional; conditions: 30 µM; further: in the data most compounds retested in dose-response had high values
T4 sequence (whole entry): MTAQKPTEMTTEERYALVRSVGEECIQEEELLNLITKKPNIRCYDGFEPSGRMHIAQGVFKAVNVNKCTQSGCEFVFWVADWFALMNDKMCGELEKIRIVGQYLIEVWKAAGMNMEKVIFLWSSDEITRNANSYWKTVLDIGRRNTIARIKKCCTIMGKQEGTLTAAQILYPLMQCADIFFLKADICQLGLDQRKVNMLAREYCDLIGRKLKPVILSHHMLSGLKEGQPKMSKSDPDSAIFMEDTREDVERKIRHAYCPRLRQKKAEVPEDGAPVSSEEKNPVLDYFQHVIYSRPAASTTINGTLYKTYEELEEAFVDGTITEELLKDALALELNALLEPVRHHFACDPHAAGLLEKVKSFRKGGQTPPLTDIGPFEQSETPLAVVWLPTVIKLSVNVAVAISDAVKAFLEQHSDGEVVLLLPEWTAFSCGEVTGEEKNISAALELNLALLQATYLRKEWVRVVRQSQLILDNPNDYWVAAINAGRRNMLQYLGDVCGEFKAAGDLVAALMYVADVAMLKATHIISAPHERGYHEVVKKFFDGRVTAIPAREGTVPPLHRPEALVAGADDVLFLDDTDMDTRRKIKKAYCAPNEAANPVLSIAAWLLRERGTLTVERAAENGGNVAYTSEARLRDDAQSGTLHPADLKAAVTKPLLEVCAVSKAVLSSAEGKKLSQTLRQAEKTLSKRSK

[8] = target: T4, Tyrosyl-tRNA synthetase, putative (Trypanosoma cruzi (strain CL Brener)); test: Trypanosoma cruzi tyrosyl tRNA synthetase (TcYRS) SOP; type: functional; conditions: 30 µM
[9] = target: Chromo domain-containing protein 1 (Saccharomyces cerevisiae (strain ATCC 204508 / S288c) (Baker's yeast)) (UniProt P32657); test: ScCHD-1 Enzyme Inhibition Assay; type: functional; conditions: 30 µM; further: in the data most compounds retested in dose-response had high values
Chromo domain-containing protein 1 (Saccharomyces cerevisiae (strain ATCC 204508 / S288c) (Baker's yeast)), sequence (P32657 whole entry, the tested form may be a part): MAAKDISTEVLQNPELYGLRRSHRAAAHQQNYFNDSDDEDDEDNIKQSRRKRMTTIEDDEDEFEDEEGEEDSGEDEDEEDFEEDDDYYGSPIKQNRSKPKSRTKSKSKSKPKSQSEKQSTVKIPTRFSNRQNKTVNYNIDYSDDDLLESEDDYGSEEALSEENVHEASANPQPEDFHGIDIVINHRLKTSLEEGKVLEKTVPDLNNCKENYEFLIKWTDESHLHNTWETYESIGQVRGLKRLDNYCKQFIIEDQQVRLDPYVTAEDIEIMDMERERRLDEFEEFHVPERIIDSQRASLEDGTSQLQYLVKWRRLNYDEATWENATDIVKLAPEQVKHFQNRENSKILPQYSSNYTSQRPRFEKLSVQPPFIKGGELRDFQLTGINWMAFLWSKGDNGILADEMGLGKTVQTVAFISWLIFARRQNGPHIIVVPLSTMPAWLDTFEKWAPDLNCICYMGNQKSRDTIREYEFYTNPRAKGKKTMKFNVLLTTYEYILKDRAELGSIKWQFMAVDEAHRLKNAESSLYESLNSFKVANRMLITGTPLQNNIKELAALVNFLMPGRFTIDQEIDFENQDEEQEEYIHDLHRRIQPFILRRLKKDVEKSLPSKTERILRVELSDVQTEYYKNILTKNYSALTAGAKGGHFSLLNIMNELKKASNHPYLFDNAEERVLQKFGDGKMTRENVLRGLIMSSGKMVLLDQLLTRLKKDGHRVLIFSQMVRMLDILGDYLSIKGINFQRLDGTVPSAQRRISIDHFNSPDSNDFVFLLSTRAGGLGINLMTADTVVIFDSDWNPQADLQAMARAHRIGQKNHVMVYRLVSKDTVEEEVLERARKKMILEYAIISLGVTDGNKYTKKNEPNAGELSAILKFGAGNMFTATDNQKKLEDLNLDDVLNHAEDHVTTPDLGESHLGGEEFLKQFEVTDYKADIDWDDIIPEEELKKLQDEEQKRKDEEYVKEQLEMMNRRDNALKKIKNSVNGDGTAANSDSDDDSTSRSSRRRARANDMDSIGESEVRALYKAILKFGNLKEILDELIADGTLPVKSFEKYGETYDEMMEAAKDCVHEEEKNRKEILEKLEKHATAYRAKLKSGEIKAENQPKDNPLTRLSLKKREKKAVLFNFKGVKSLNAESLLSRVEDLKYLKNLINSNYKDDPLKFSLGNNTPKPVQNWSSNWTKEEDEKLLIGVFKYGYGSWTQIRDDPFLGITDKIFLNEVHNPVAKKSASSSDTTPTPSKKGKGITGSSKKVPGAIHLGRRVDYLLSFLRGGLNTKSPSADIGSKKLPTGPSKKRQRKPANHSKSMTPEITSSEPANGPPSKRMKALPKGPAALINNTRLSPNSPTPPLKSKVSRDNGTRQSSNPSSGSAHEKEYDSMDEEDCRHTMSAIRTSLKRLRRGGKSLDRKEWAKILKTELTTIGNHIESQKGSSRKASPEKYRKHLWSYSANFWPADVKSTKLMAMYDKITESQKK

SMILES | Percent Effect [1] | Percent Effect [2] | Percent Effect [3] | Percent Effect [4] | Percent Effect (Trypanosoma cruzi) | Percent Effect [5] | Percent Effect [6] | Percent Effect (Homo sapiens) | Percent Effect [7] | Percent Effect [8] | Percent Effect [9]
Cc1csc(N2CCCN(Cc3noc(C)n3)CC2)n1 | -2.54% | 3.8% | -4.18% | 0.549% | 2.36% | -7.1% | 15.9% | 11.2% | 5.21% | 7.59% | -16%
CCC1CN(Cc2ccccc2)CCN1Cc1nnc(C2CCC2)o1 (configuration not stated) | -1.22% | 2.74% | -2.21% | 8.69% | 6.07% | 5.91% | 1.95% | -3.45% | 1.07% | 5% | -0.293%
CCc1ccc(CCC(=O)N2CCOCC2c2ncon2)cc1 (configuration not stated) | 2.75% | -8.11% | 4.51% | 1.5% | -2.69% | 3.14% | 3.05% | 13.7% | -0.99% | 1.22% | 8.82%
CN(C)[C@@H]1CCN(c2ncccn2)[C@H]1Cc1ccccc1 | -5.52% | 5.2% | 0.378% | 3.63% | 2.06% | -1.38% | 8.65% | -3.26% | 2.15% | 6.17% | 1.34%
Cc1nc(C2CCCN(C(=O)c3sccc3C3CC3)C2)no1 (configuration not stated) | -1.32% | -1.39% | -29% | -2.96% | -0.486% | -0.442% | 11.9% | 5.93% | 0% | 0% | -0.247%
Cc1cc(C(=O)N2CC[C@@H]3CN(c4ncccn4)CCO[C@@H]3C2)c(C)o1 | -0.56% | 16.2% | -3.77% | -14.6% | 0.0978% | 6.69% | 29% | -4.39% | 6.49% | 20.5% | -4.19%
Cc1cnc(CN(Cc2ccccc2)CC(O)c2cccs2)cn1 (configuration not stated) | 0.271% | 5.41% | -2.24% | 20.3% | 6.35% | 41.9% | 0.772% | 5.39% | -3.23% | 6.17% | -11.6%
CC(C)Oc1cccc(CNC(=O)NC(C)(C(=O)O)c2ccco2)c1 (configuration not stated) | -2.82% | 13.2% | -1.29% | 13.7% | 3.08% | -1.08% | -2.79% | -7.9% | 9.36% | 18.5% | -0.593%
Cc1occc1C(=O)N1CCCC2(CCN(CCN3CCCC3)C2=O)C1 (configuration not stated) | -3.31% | -2.6% | -1.22% | 14.5% | 6.79% | -12.4% | 7.82% | -2.84% | -11.8% | -11.1% | -0.372%
CCc1nnc(CN(C)c2nc(C(C)C)nc3c2cnn3C)o1 | 3.23% | 4.17% | 6.88% | -0.661% | -3.6% | 2.21% | 16.8% | -1.37% | -2.1% | 2.56% | 1.23%
Cc1cnn(CC2CN(Cc3nc(-c4ccoc4)no3)CCO2)c1 (configuration not stated) | -2.87% | 8.11% | -1.58% | 1.14% | 7.08% | 0.401% | 2.16% | 13.1% | 3.45% | 11.1% | -9.57%
Cc1ccc(N2CCCc3sc(C(=O)NCc4cccnc4)nc32)nn1 | -3.86% | -8.22% | -0.787% | 3.77% | 7.54% | -7.19% | 5.39% | -8.08% | 1.04% | 6.17% | -2.84%
CCOC(=O)c1sc(NC(=O)CN(C)S(C)(=O)=O)c(C#N)c1C | -1.3% | 10.4% | 11.5% | -2.4% | -1.87% | 4.52% | 9.4% | 21.1% | 3.17% | 14.1% | -8.72%
COCCNC(=O)NCc1ccc(OC(C)C)c(F)c1 | -5.47% | 10.5% | -1.85% | 9.7% | 8.5% | -4.68% | 5.67% | 2.01% | 5.42% | 13.6% | 0.0512%
FC(F)(F)C1CCCn2c(CNCc3ccsc3)nnc21 (configuration not stated) | -2.76% | 2.67% | -9.01% | 4.99% | 2.63% | 1.56% | 20.2% | -14.2% | 9.29% | 18.5% | -3.87%
COC(C(=O)N1CCCN(Cc2cscn2)CC1)c1ccccc1 (configuration not stated) | -0.131% | 21.1% | -3.46% | -3.88% | 4.89% | -5.36% | 23.2% | 6.84% | 5.39% | 24.4% | -9.91%
O=C(c1ccc[nH]1)N1C[C@H]2CN(Cc3cccc(F)c3)C(=O)[C@H]2C1 | -2.55% | 13.5% | 9.65% | -6.44% | -2.05% | 6.05% | 20.3% | 13% | 0% | 7.69% | -2.96%
